Sampled rows, rich in hits. Any-hit rate of the full collection: about 4.6%.
Mdm2 MdmX PPI: inhibitors of human Mdm2-MdmX association, primary screen, cell-based, luminescence, split luciferase, SaOS-2, uHTS; SaOS-2 split-luciferase Mdm2/MdmX complementation; inhibition, % at 8 µM; 3% of 330,000 active; AID 485346, 2010;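 active = inhibition of at least 50% at 8 µM in the primary screen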
CF NFkB block: inhibitors of PAF-induced NF-kB signaling, primary screen, cell-based, GFP fluorescence, uHTS | AID 588850, 2011 | 0.86% of 360,000 active | inhibition, % at 5 µM | KKLEB NF-kB-GFP reporter, GFP fluorescence overnight;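 active = at least 50% inhibition at 5 µM, scaled per plate between neutral and stimulator controls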;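 note: PAF is a Pseudomonas aeruginosa culture filtrate used as stimulus; plate controls were PAF-stimulated DMSO wells for no effect and unstimulated DMSO wells for full effect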
ABHD5 PLIN5 PPI: ABHD5-PLIN5 interaction inhibitors, primary screen, cell lysate, split luciferase complementation, luminescence | Split G. princeps luciferase complementation, 4 h | inhibition, % at 4 µM | 0.78% of 360,000 active;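 active = inhibition above the mean inhibition across every tested compound plus 3 SD, cut at about 22% in these data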;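 note: 0% = DMSO only wells and the 100% control is not disclosed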
Target sequence (Q00G26 whole entry, looked up): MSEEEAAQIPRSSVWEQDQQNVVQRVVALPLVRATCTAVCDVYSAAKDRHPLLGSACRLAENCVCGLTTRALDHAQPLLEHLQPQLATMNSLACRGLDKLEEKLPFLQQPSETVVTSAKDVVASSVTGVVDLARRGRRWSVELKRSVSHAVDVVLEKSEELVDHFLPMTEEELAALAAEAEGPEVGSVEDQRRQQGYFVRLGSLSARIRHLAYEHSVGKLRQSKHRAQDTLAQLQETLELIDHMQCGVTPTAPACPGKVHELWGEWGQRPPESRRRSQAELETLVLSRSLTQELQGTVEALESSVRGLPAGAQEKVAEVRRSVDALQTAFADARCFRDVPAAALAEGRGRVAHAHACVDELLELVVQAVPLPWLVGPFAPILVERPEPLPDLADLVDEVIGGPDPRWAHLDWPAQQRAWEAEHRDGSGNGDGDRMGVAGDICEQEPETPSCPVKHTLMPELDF
Target sequence (Q8WTS1 whole entry, looked up): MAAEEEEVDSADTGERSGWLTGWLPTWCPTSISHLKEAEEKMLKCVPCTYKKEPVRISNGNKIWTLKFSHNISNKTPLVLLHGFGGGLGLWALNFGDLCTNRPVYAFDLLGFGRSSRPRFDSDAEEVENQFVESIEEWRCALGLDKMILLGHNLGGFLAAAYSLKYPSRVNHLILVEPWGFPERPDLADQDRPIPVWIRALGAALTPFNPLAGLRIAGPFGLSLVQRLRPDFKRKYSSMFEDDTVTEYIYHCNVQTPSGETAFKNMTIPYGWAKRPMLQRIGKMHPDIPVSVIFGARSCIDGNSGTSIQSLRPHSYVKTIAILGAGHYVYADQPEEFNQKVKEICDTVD
HIF-2a inh: HIF-2a reporter inhibitors, primary screen, luminescence, 786-0 RCC cells; inhibition, % at 18.8 µM; 786-0 RCC cells HIF-2a reporter, luciferase luminescence, overnight; 0.72% of 360,000 active;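 active = inhibition of the luminescence signal of 40% or more relative to plate controls, in a single-dose primary screen at 18.75 µM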
Peg3 prom inh: Peg3 promoter-driven luciferase inhibitors, primary screen, cell-based, HeLa, luciferase luminescence | HeLa PEG-Prom luciferase reporter, overnight | inhibition, % at 20 µM | 1.7% of 360,000 active | AID 588405, 2011;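 active = inhibition of at least 50% at 20 µM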
KKLEB tox: cytotoxicity in KKLEB CF airway cells, primary screen, cytotoxicity control for CF NF-kB inhibitor project, cell-based, uHTS, fluorescence assay plates; KKLEB CF airway cells viability, ATPlite luminescence, overnight; hits give low values; cells stimulated with P. aeruginosa culture filtrate; AID 602141, 2011; activity change (cytotoxicity), % at 5 µM; 0.36% of 360,000 active;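 active = corrected activity change at or below -50% at 5 µM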
ABHD5 PLIN5 conf: ABHD5-PLIN5 interaction inhibitors, confirmation, biochemical, luminescence | shares compounds with ABHD5 PLIN5 PPI | AID 651612, 2012 | 67% of 2,200 active | inhibition, % at 4 µM; in the data active = inhibition above about 23%;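 note: 0% = DMSO vehicle wells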
HNF4 split-luc: HNF4 dimerization inhibitors, counter-screen for ABHD5-PLIN5 interaction inhibitor project, biochemical, split-luciferase complementation, luminescence; shares compounds with ABHD5 PLIN5 PPI; inhibition, % at 4 µM; 77% of 2,200 active; AID 651674, 2012;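 active = mean inhibition across replicate wells exceeding the computed hit threshold, cut at about 13% in these data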;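 note: light from luciferase halves that rejoin when HNF4 fusion proteins dimerize; 0% = DMSO only wells and the 100% control is not given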
HIF-2a conf: HIF-2a reporter inhibitor retest, confirmation, luminescence, 786-0 RCC cells; inhibition, % at 18.8 µM; HIF-2a luciferase reporter luminescence, overnight; 56% of 1,800 active; shares compounds with HIF-2a inh;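 active = mean inhibition across four replicates of at least 40 percent at the single tested concentration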
HIF-1a cs: HIF-1a luciferase reporter signal reduction – MiaPaCa-2 cells, single concentration, counter-screen for HIF-2a inhibitor project, confirmation. shares compounds with HIF-2a inh. MiaPaCa-2 HIF-1a luciferase reporter, desferoxamine, overnight. inhibition, % at 18.8 µM. 72% of 1,800 active;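 active = mean inhibition of the reporter signal across four replicates at the single tested dose of 50% or more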
* = called active by the depositor; . = no result shown.

SMILES	Mdm2 MdmX PPI	CF NFkB block	ABHD5 PLIN5 PPI	HIF-2a inh	Peg3 prom inh	KKLEB tox	ABHD5 PLIN5 conf	HNF4 split-luc	others
CCOC(=O)[C@]12Cc3cc(Cl)ccc3[C@H]1N(CC(=O)OC)C(=O)c1ccccc12	.	.	38*	81*	.	.	32*	34*	HIF-2a conf=94*;HIF-1a cs=104*
CC12CCC3C(CCC4(O)CC(O)CCC34C=NO)C1(O)CCC2C1=COC(=O)C1 (configuration not stated)	.	85*	-4	74*	97*	-48	.	.	HIF-2a conf=25;HIF-1a cs=102*
C[C@H]1O[C@@H](OC2CC[C@]3(C=O)[C@H]4CC[C@]5(C)[C@@H](C6=CC(=O)OC6)CC[C@]5(O)[C@@H]4CC[C@]3(O)C2)CC2OC(C)(C)OC21 (some centres not stated)	.	93*	5	51*	107*	-71*	.	.	HIF-2a conf=33;HIF-1a cs=103*
CCOC(=O)[C@]12Cc3cc(OC)ccc3[C@H]1N(C1CCCCC1)C(=O)c1ccccc12	.	.	40*	16	.	.	18	32*
O=C(CCc1ccccc1)N1Cc2cc(N3CCCCC3)ccc2-n2nncc2C1	.	-10	4	17	21	4	.	.
COc1cccc(OCc2cc(C(=O)N3C[C@H]4C[C@@H](C3)c3cccc(=O)n3C4)no2)c1	-151	-1	-6	-238	-316	6	.	.
CC(=NCc1ccc2c(c1)OCO2)c1c(O)n(-c2ccc(C)cc2)c(=O)[nH]c1=O	-1	-2	99*	6	7	5	-2	-2
CSc1ncc(/C=C2/C(=O)NC(=O)N(c3ccc(Cl)cc3)C2=O)cn1	.	-13	42*	6	11	12	78*	91*
CN(C(=O)Oc1cccc2ccccc12)C1C=CCC1 (configuration not stated)	.	-12	-9	-163	-153	5	.	.
CSc1nc(N)c(N=Nc2ccc([As](=O)(O)O)cc2)c(=O)[nH]1	24	-1	66*	11	-12	-4	68*	52*
COc1ccc(C(c2ccc(OC)cc2)C(Cl)(Cl)Cl)cc1	28	-16	-12	-45	-9	-2	.	.
CCOC(=O)[C@]12Cc3cc(Cl)ccc3[C@H]1N(C(C)C)C(=O)c1ccccc12	.	.	33*	90*	.	.	25*	29*	HIF-2a conf=95*;HIF-1a cs=104*
c1ccc2[nH]c(CCN3CCCCC3)nc2c1	.	-18	4	-37	-5	9	.	.
Nc1ccccc1C(=O)OCC(=O)N1CCc2ccccc21	-153	-1	-7	-211	-295	-4	.	.
COC(=O)C1=C(c2ccc(OC(F)(F)F)cc2)C[C@@H]2CC[C@H]1N2C(=O)N1CCCC1	22	29	2	4	19	-31	.	.
C=CCNC(=O)c1c(N)n(Cc2ccco2)c2nc3ccccc3nc12	22	-38	36*	16	14	-9	50*	66*
COC(=O)C1=C(c2ccccc2OCc2ccccc2)C[C@@H]2CC[C@H]1N2C(=O)NCc1ccccc1	-21	3	-2	20	15	13	.	.
O=C1CN=C(c2ccccc2F)c2cc(Cl)ccc2N1	14	4	-7	15	15	6	.	.
O=C(c1cc(Cl)cc(Cl)c1)N1Cc2ccccc2-n2nncc2C1	.	-15	-4	1	0	-8	.	.
CN1CCC(N(C)c2nc(-c3ccc([N+](=O)[O-])cc3)nc3ccccc23)CC1	.	8	29*	-20	108*	-14	11	2
Cc1ccc(N2C(=O)NC(=O)/C(=C\c3cnc(-c4ccccc4)nc3)C2=O)cc1	3	13	30*	-27	-13	7	86*	92*
N#CSCC(=O)N1c2ccccc2CCc2ccccc21	25	59*	2	41*	18	-26	.	.	HIF-2a conf=28;HIF-1a cs=72*
O=[N+]([O-])c1oc2ccc3ccccc3c2c1CCO	.	-110	-3	25	38	19	.	.
COc1ccc(C(c2nnnn2-c2c(C)cccc2C)N2CCC3(CC2)C(=O)NCN3c2ccccc2)cc1 (configuration not stated)	.	4	5	10	42	-21	.	.
O=C(c1ccccc1)N1CCC2(CC1)OCCO2	21	4	-4	14	17	21	.	.
SMILES	Mdm2 MdmX PPI	CF NFkB block	ABHD5 PLIN5 PPI	HIF-2a inh	Peg3 prom inh	KKLEB tox	ABHD5 PLIN5 conf	HNF4 split-luc	others
CCCCn1nnnc1C(c1cccs1)N1CCC2(CC1)C(=O)NCN2c1ccccc1 (configuration not stated)	.	-31	-2	4	13	5	.	.
CCOC(=O)[C@]12Cc3cc(Cl)ccc3[C@H]1N(C1CCCCC1)C(=O)c1ccccc12	.	.	51*	85*	.	.	40*	39*	HIF-2a conf=97*;HIF-1a cs=105*
CC(=O)O[C@@H]1/C=C/[C@](C)(O)C[C@@H](C)C/C=C/[C@H]2[C@H](O)[C@@](C)(O)[C@@H](C)[C@H]3[C@H](Cc4ccccc4)NC(=O)[C@@]312	-24	-7	-2	-1	9	6	.	.
CCOC(=O)[C@]12Cc3cc(OC)ccc3[C@H]1N(C(C)C)C(=O)c1cc(OC)ccc12	.	.	19	52*	.	.	.	.	HIF-2a conf=90*;HIF-1a cs=96*
CCC1(CCC(C)C)C(=O)NC(=O)N(c2ccccc2)C1=O (configuration not stated)	.	.	-2	0	.	.	.	.
CCN1C(=O)NC(=O)/C(=C\c2cn(CC(=O)N3CCCC3)c3ccccc23)C1=O	7	-2	25*	16	34	4	24*	26*
COC(=O)C1=C(c2ccc(C(C)=O)cc2)C[C@@H]2CC[C@H]1N2C(=O)NC(C)C	11	-10	4	6	-1	0	.	.
CCOP(=S)(OCC)Oc1nc(Cl)c(Cl)cc1Cl	21	4	-5	1	-6	-5	.	.
Cc1ccc(OC(=O)N(C)C[C@@H]2OCc3cnnn3CCCC(=O)N([C@@H](C)CO)C[C@@H]2C)cc1	.	-24	-5	7	9	10	.	.
CCOC(=O)[C@]12Cc3cc4ccccc4cc3[C@H]1N(Cc1ccccc1)C(=O)c1cc(OC)ccc12	.	.	23*	25	.	.	11	16*
